# Inconclusive results are not listed. A call without a number means that no potency is given here. Calls of active or inactive are those of the source. The call rests on the fitted dose curve; in most records, active means well fitted curve in the direction sought with a large enough effect; inconclusive means small, poorly fitted or top-dose-only effect, or another doubt; inactive means no such curve, though single readings can be large; an effect the other way counts as inactive or inconclusive.
# How the values were obtained:
# [1] = tested on: Zika virus NS2B-NS3 protease; assay: Primary screen GU AMC qHTS for Zika virus inhibitors (AID 1347154); settings: Zika NS2B-NS3 unlinked protease, AMC fluorogenic substrate; series mostly up to 54.1 µM; further: nearly all actives have a fitted effect of over 70% in size; further: potency means the concentration at half of the fitted maximal effect
# Method in brief: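 Fluorogenic AMC-substrate cleavage by noncovalent NS2B-NS3 protease complex (25 nM, pH 8.0 Tris buffer with Tween 20) followed for 15 minutes at room temperature (~20% conversion). Percent inhibition from ex340/em450 signal change, fitted by 4-parameter Hill equation.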
# [2] = qHTS to identify inhibitors of the type 1 interferon - major histocompatibility complex class I in skeletal muscle: primary screen against the NCATS Pharmaceutical Collection (AID 1347407); settings: human skeletal muscle cells, IFN-b-induced MHC-I HiBiT luminescence, 24 h; series mostly up to 45.9 µM;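 further: luminescence of HiBiT knocked into endogenous HLA-B as interferon-induced MHC class I level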; further: potency means the concentration at half of the fitted maximal effect
# Method in brief: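 A qHTS format is used: 8-point, 1:5 compound series with 46 uM top final concentration, applied alongside 4 ng/ml IFN-beta to HLA-B*08:01-HiBiT knock-in myoblasts. Luminescence is measured after 24 h treatment.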
# [3] = tested on: Zika virus NS2B-NS3 protease (linked construct); assay: Primary screen NINDS Rhodamine qHTS for Zika virus inhibitors (AID 1347160); settings: purified NS2B-NS3 protease, Rhodamine110 substrate fluorescence; series mostly up to 57.1 µM; further: nearly all actives have a fitted effect of over 55% in size
# Method in brief: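 Single-chain NS2B-NS3 protease, 25 nM, pH 8.0; compounds preincubated 15 min. Activity: Rhodamine110 release from 1.5 microM substrate over 15 min, room temperature, data fitted to 4-parameter Hill.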
# [4] = tested on: Zika virus NS2B-NS3 protease (unlinked complex); assay: Primary screen GU Rhodamine qHTS for Zika virus inhibitors: Unlinked NS2B-NS3 protease assay (AID 1347159); settings: Recombinant ZIKV NS2B-NS3 protease, Rhodamine110 substrate fluorescence; series mostly up to 107 µM; further: nearly all actives have a fitted effect of over 60% in size; further: potency means the concentration at half of the fitted maximal effect
# Method in brief: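 Unlinked NS2B/NS3, 25 nM; Rhod110 peptide, 1.5 microM; compounds, up to 114 microM. Reaction run 15 min at RT in 10 mM Tris-HCl pH 8.0, 0.01% Tween 20; kinetic fluorescence change fitted with a 4-parameter Hill model.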
Compound,Potency [1],Potency [2],Potency [3],Potency [4]
Clc1ccc(C(Cn2ccnc2)OCc2ccc(Sc3ccccc3)cc2)c(Cl)c1 (stereo not given),inactive,inactive,–,–
CN(c1nccc(=O)[nH]1)C1CCN(c2nc3ccccc3n2Cc2ccc(F)cc2)CC1,inactive,inactive,inactive,–
Cc1ccc(C)c(OCCCC(C)(C)C(=O)O)c1,inactive,inactive,–,–
COCCCOc1ccnc(CS(=O)c2nc3ccccc3[nH]2)c1C (stereo not given),inactive,inactive,inactive,inactive
NC(=O)Cc1cccc(C(=O)c2ccccc2)c1N,inactive,inactive,–,–
O=C(OC1C[C@H]2CC[C@@H](C1)[N+]21CCCC1)C(O)(c1ccccc1)c1ccccc1 (stereo not given in full),inactive,inactive,inactive,inactive
CC(C)[C@H](N)C(=O)OCCOCn1cnc2c(=O)[nH]c(N)nc21,inactive,inactive,–,–
Cc1ccc(S(=O)(=O)NC(=O)NN2CC3CCCC3C2)cc1 (stereo not given),inactive,inactive,–,–
CCC(C)(Oc1ccc(C2(c3ccc(OC(C)(CC)C(=O)O)cc3)CCCCC2)cc1)C(=O)O (stereo not given),inactive,inactive,–,31.6 µM (active)
COc1cc(OC)c(C(=O)CCCN2CCCC2)c(OC)c1,inactive,inactive,–,–
COc1ccc(C2(C#N)CCC(C(=O)O)CC2)cc1OC1CCCC1 (stereo not given),inactive,–,inactive,inactive
NS(=O)(=O)c1cc(C(=O)O)c(NCc2ccco2)cc1Cl,inactive,inactive,–,–
Nc1nc(Cl)nc2c1ncn2[C@H]1C[C@H](O)[C@@H](CO)O1,inactive,–,–,–
CN(C)CCc1c[nH]c2ccc(Cn3cncn3)cc12,inactive,–,–,–
CCCS(=O)c1ccc2nc(NC(=O)OC)[nH]c2c1 (stereo not given),inactive,inactive,inactive,–
CN1C(C(=O)Nc2ccccn2)=C(O)c2sccc2S1(=O)=O,inactive,–,–,–
O=c1oc2cc(O)ccc2s1,inactive,–,–,–
O=P(O)(O)C(O)(Cn1ccnc1)P(=O)(O)O,inactive,–,–,–
CN(C)C(=O)COC(=O)Cc1ccc(OC(=O)c2ccc(N=C(N)N)cc2)cc1,inactive,inactive,–,–
CCCCCCCCCCCCCCCCCCCCCCO,inactive,–,–,–
COc1cc(Nc2c(C#N)cnc3cc(OCCCN4CCN(C)CC4)c(OC)cc23)c(Cl)cc1Cl,inactive,7.45 µM (active),inactive,inactive
CC(C)(S)[C@@H](N)C(=O)O,inactive,–,–,–
Cc1cc2cc3c(C)cc(=O)oc3c(C)c2o1,inactive,inactive,–,–
N=C(N=C(N)N)N1CCOCC1,inactive,inactive,–,–
O=C(O)c1cccc(-c2noc(-c3ccccc3F)n2)c1,inactive,inactive,inactive,inactive
Cc1ncc([N+](=O)[O-])n1CC(C)O (stereo not given),inactive,inactive,–,–
O=C(NCCO[N+](=O)[O-])c1cccnc1,inactive,inactive,–,–
CC(C)c1ccc2oc3nc(N)c(C(=O)O)cc3c(=O)c2c1,15.8 µM (active),inactive,–,–
CCCCC(CC)COC(=O)C(C#N)=C(c1ccccc1)c1ccccc1 (stereo not given),inactive,inactive,–,–
Cc1nc2n(c(=O)c1CCN1CCC(c3noc4cc(F)ccc34)CC1)CCCC2,inactive,inactive,–,–

# — PubChem BioAssay (NCATS)
